The record followed here is PubChem BioAssay (EPA / NIEHS).

In general, AC50 refers to the concentration giving half of the maximal activity seen.

Inconclusive results are not listed. More than one record can exist for a structure, and the calls need not agree. Activity calls are given as the source filed them. The calls were made as follows, unless noted: active = hit-call score of the fitted dose curve at least 0.9, where 1 is the maximum; inactive = score below 0.9.

Assay [1] deals with Nuclear respiratory factor 1 (Homo sapiens) (UniProt Q16656). As to the kind of experiment: ATG_NRF1_CIS: Attagene CIS-FACTORIAL HepG2 Assay for human Nuclear Respiratory Factor 1 (NRF1) Orphan Gene (AID 2282987). Conditions: HepG2 NRF1 cis-element reporter, Attagene multiplex; actives raise or lower the signal. An outline of the steps: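 HepG2 cells transiently transfected with multiple cis-regulated reporter units, exposed 24 h. Reporter mRNAs measured by RT-PCR, fluorescent labelling, HpaI digestion and capillary electrophoresis; bidirectional fitting against DMSO.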

The nature of assay [2]: ATG_NFI_CIS: Attagene CIS-FACTORIAL HepG2 Assay for human Nuclear Factor I (NFI) (AID 2282989). Particulars: HepG2 cis-regulatory reporter, NFI response element transcription; actives raise or lower the signal. An outline of the steps:
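Reporter transcripts were measured by RT-PCR with fluorescent primer extension and capillary electrophoresis 24 h post-treatment. HepG2 cells carried transiently transfected cis-regulated reporter constructs reporting endogenous factor activity; gain or loss fitted against DMSO baseline.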

In assay [3] the target is Myc proto-oncogene protein (Homo sapiens) (UniProt P01106). As to the kind of experiment: ATG_Myc_CIS: Attagene CIS-FACTORIAL HepG2 Assay for human Myelocytomatosis (Myc) Proto-Oncogene Transcription Factor (AID 2282990). Particulars: HepG2, Attagene cis-reporter transcription factor activity; actives raise or lower the signal. An outline of the steps:
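Transiently transfected HepG2 cells bearing cis-promoter reporter units for endogenous transcription factors; 24 h exposure. Reporter mRNA measured by RT-PCR, 6-FAM primer extension, HpaI cut and capillary electrophoresis; bidirectional fit relative to DMSO.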

A short description of assay [4]: ATG_NF_kB_CIS: Attagene CIS-FACTORIAL HepG2 Assay for human Nuclear Factor Kappa B (NF-kB) (AID 2282991). Particulars: HepG2 Attagene cis-factorial NF-kB reporter mRNA; actives raise or lower the signal. An outline of the steps: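 HepG2 cells transfected with cis-promoter-driven reporter units, so endogenous transcription factor activity is measured. Reporter mRNA quantified 24 h after dosing by RT-PCR and capillary electrophoresis, with bidirectional fitting against DMSO.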

A short description of assay [5]: ATG_NRF2_ARE_CIS: Attagene CIS-FACTORIAL HepG2 Assay for human Nuclear Factor Erythroid 2 Related Factor 2 (NFR2) response to Antioxidant Response Elements (ARE) (AID 2282992).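 As to AC50: reporter mRNA level measured by RT-PCR and capillary electrophoresis fluorescence.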 Conditions: HepG2 Attagene ARE/NRF2 reporter, transcription factor activity; actives raise or lower the signal. An outline of the steps: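 Multiplexed reporter mRNA profiling in HepG2 after a 24 h chemical exposure. Curves fitted in both directions relative to DMSO negative control.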

Assay [6] in a line: ATG_Oct_MLP_CIS: Attagene CIS-FACTORIAL HepG2 Assay for human Octamer-Binding Transcription Factor (Oct) (AID 2282993). Particulars: HepG2 Attagene cis-factorial Oct reporter, mRNA; actives raise or lower the signal. An outline of the steps: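 Readout is reporter transcript level from RT-PCR with fluorescent primer extension and capillary electrophoresis, fitted in both directions against DMSO. Transfected HepG2 reporter units report endogenous factor activity after 24 h dosing.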

The target in assay [7] is Cellular tumor antigen p53 (Homo sapiens) (UniProt P04637). As to the kind of experiment: ATG_p53_CIS: Attagene CIS-FACTORIAL HepG2 Assay for human p53 Transcription Factor (AID 2282994). Particulars: HepG2 p53 cis-element reporter, Attagene mRNA; actives raise or lower the signal. An outline of the steps:
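Multiplexed reporter mRNA assay in human HepG2 liver cells; cis-regulated units report endogenous factor activity. Values come from bidirectional curve fitting against DMSO negative control after 24 h treatment.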

The nature of assay [8]: BSK_3C_TissueFactor: BioMAP Diversity Plus: 3C Assay for Tissue Factor Biomarker Activity (AID 2282997). Conditions: BioMAP 3C HUVEC, tissue factor biomarker readout; actives raise or lower the signal. An outline of the steps:
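Endothelial monolayers (human umbilical vein, primary) are dosed, incubated 24 h, and assayed for Tissue Factor by ELISA; DMSO serves as negative control for bidirectional fitting.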

The nature of assay [9]: BSK_3C_uPAR: BioMAP Diversity Plus: 3C Assay for Urokinase-type plasminogen activator receptor (uPAR) Biomarker Activity (AID 2282998). Particulars: BioMAP 3C HUVEC, uPAR biomarker ELISA; actives raise or lower the signal. A digest of the protocol: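 Cell-surface uPAR on HUVEC (3C system) read by ELISA at 24 h post-treatment, with DMSO as baseline and fitting in both directions. Parallel cultures stained with SRB to flag overt cytotoxicity.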
For orientation: ELISA stands for enzyme-linked immunosorbent assay.

The nature of assay [10]: BSK_3C_VCAM1: BioMAP Diversity Plus: 3C Assay for Vascular cell adhesion molecule 1 (VCAM1) Biomarker Activity (AID 2282999). Conditions: BioMAP 3C HUVEC, VCAM1 ELISA, cytokine-stimulated; actives raise or lower the signal. An outline of the steps:
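Human umbilical vein endothelial cells (3C system), biomarker read by ELISA 24 h after dosing; bidirectional fit against DMSO baseline. Cytotoxicity tracked by SRB total-protein staining in parallel cultures at biomarker time.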

A short description of assay [11]: BSK_4H_Eotaxin3: BioMAP Diversity Plus: 4H Assay for Eotaxin 3 Biomarker Activity (AID 2283000).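 As to outcome: CCL26 protein level quantified by ELISA in parallel with SRB cytotoxicity check.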 Particulars: primary human endothelial cells (HUVEC); actives raise or lower the signal. An outline of the steps: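 ELISA quantitation of CCL26 (Eotaxin-3) protein from chemically dosed human vascular endothelial cells at 24 h; increases and decreases both scored relative to DMSO-treated baseline.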

Assay [12] has as its target human Peroxisome Proliferator-activated Receptor delta (PPARd), PPARD (gene 5467) (UniProt Q03181). As to the kind of experiment: ATG_PPARd_TRANS: Attagene TRANS-FACTORIAL HepG2 Assay for human Peroxisome Proliferator-activated Receptor delta (PPARd) (AID 2283002; active = hit-call score of the fitted dose curve at least 0.9, where 1 is the maximum). A digest of the protocol: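 HepG2 cells transiently transfected with GAL4-UAS multiplexed reporter units driven by exogenous chimeric NR-GAL4 proteins; 24 h compound exposure. Reporter mRNA measured by RT-PCR, 6-FAM primer extension, HpaI digestion and capillary electrophoresis; gain of signal fitted relative to DMSO.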

The target in assay [13] is human Retinoic Acid Receptor beta (RARb), RARB (gene 5915) (UniProt P10826). As to the kind of experiment: ATG_RARb_TRANS: Attagene TRANS-FACTORIAL HepG2 Assay for human Retinoic Acid Receptor beta (AID 2283004; active = hit-call score of the fitted dose curve at least 0.9, where 1 is the maximum). An outline of the steps:
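Fluorescent capillary-electrophoresis detection of GAL4-UAS reporter mRNA defines the endpoint, with induction over DMSO-treated wells scored as activity. Transiently transfected human hepatoma HepG2 cells expressing exogenous NR–Gal4 proteins are exposed to test chemicals for 24 h.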

In assay [14] the target is Peroxisome proliferator-activated receptor gamma (Homo sapiens) (UniProt P37231). As to the kind of experiment: ATG_PPARg_TRANS: Attagene TRANS-FACTORIAL HepG2 Assay for human Peroxisome Proliferator-activated Receptor-gamma (PPARg) (AID 2283007; active = hit-call score of the fitted dose curve at least 0.9, where 1 is the maximum). An outline of the steps:
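HepG2 cells are transiently transfected with GAL4-UAS reporter units driven by chimeric NR-Gal4 fusions and dosed for 24 h. Reporter mRNA is quantified by RT-PCR, 6-FAM labelling, HpaI digestion and capillary electrophoresis. Induction is scored against DMSO.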

Assay [15] addresses Nuclear receptor subfamily 1 group I member 2 (Homo sapiens) (UniProt O75469). As to the kind of experiment: ATG_PXR_TRANS: Attagene TRANS-FACTORIAL HepG2 Assay for human Pregnane X Receptor (PXR) (AID 2283008; active = hit-call score of the fitted dose curve at least 0.9, where 1 is the maximum). An outline of the steps: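 Measures mRNA induction of a GAL4-UAS-driven reporter in human HepG2 cells transiently expressing PXR fused to Gal4, following 24 h treatment. DMSO served as negative control and baseline.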

Assay [16] has as its target human Retinoic Acid Receptor gamma (RARg), RARG (gene 5916) (UniProt P13631). As to the kind of experiment: ATG_RARg_TRANS: Attagene TRANS-FACTORIAL HepG2 Assay for human Retinoic Acid Receptor gamma (RARg) (AID 2283009; active = hit-call score of the fitted dose curve at least 0.9, where 1 is the maximum;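 as to AC50: AC50 is for reporter induction above DMSO meaning RARg activation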). An outline of the steps:
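HepG2 cells transiently transfected with multiplexed reporter units expressing chimeric RARg-GAL4 and GAL4-UAS-driven reporters; 24 h compound exposure. Reporter mRNA quantified by RT-PCR with fluorescent labelling and capillary electrophoresis; gain-of-signal fitted relative to DMSO baseline.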

Assay [17] concerns the target human Peroxisome Proliferator-activated Receptor alpha (PPARa), PPARA (gene 5465) (UniProt Q07869). As to the kind of experiment: ATG_PPARa_TRANS: Attagene TRANS-FACTORIAL HepG2 Assay for human Peroxisome Proliferator-activated Receptor alpha (PPARa) (AID 2283001; active = hit-call score of the fitted dose curve at least 0.9, where 1 is the maximum;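 as to AC50: potency for gain of reporter signal over DMSO so agonist or activator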). An outline of the steps: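 Measures transcriptional activity of an exogenous chimeric PPARa-Gal4 protein in transiently transfected HepG2 cells after 24 h dosing. Reporter mRNA quantified via RT-PCR and capillary electrophoresis; DMSO served as negative control.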

A short description of assay [18]: BSK_3C_Proliferation: Cell Proliferation Assessment in the BioMAP Diversity Plus: 3C Assay (AID 2283006).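 As to AC50: potency may reflect either rise or fall in cell number versus DMSO.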 Particulars: primary human endothelial cells (HUVEC). A digest of the protocol:
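Human umbilical vein endothelial cells were grown sub-confluent and exposed to chemical for 48 h, then fixed with 10% TCA and stained with 0.1% sulforhodamine B; absorbance at 560 nm gave relative cell number, fitted bidirectionally against DMSO baseline.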

Read-out in assay [19]: Intercellular Adhesion Molecule 1 (ICAM1), ICAM1 (gene 3383)
As to the kind of experiment: BSK_3C_ICAM1: BioMAP Diversity Plus: 3C Assay for Intercellular Adhesion Molecule 1 (ICAM1) Biomarker Activity (AID 2283003). Conditions: primary human endothelial cells (HUVEC); actives raise or lower the signal. An outline of the steps:
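Primary human umbilical vein endothelial cells in the BioMAP 3C system were exposed to chemicals for 24 h, then ICAM-1 was quantified by ELISA. Activity was fitted bidirectionally against the DMSO negative control baseline.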

For assay [20], the target named is Retinoic acid receptor alpha (Homo sapiens) (UniProt P10276). As to the kind of experiment: ATG_RARa_TRANS: Attagene TRANS-FACTORIAL HepG2 Assay for human Retinoic Acid Receptor alpha (RARa) (AID 2283005; active = hit-call score of the fitted dose curve at least 0.9, where 1 is the maximum). An outline of the steps: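 HepG2 transiently transfected with multiplex GAL4-UAS reporter units including a human RARa–GAL4 chimera; 24 h compound exposure. Reporter mRNA quantified by RT-PCR, 6-FAM labeling and capillary electrophoresis; gain of signal versus DMSO.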
Retinoic acid receptor alpha (Homo sapiens), sequence (P10276 whole entry, looked up, the tested form may be a part): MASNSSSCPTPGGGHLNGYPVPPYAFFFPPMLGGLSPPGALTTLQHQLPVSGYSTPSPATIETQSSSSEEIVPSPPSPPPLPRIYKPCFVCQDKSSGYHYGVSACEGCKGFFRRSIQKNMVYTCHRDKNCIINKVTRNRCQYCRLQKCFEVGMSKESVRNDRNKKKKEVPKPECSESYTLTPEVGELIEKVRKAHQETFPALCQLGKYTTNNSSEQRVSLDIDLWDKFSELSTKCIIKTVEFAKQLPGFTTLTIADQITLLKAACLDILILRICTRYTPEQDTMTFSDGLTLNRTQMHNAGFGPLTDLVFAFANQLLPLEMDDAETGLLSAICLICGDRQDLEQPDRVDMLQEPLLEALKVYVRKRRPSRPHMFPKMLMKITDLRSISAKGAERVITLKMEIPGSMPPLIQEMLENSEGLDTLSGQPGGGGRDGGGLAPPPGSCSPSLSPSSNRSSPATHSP

Nuclear respiratory factor 1 (Homo sapiens), sequence (Q16656 whole entry, looked up): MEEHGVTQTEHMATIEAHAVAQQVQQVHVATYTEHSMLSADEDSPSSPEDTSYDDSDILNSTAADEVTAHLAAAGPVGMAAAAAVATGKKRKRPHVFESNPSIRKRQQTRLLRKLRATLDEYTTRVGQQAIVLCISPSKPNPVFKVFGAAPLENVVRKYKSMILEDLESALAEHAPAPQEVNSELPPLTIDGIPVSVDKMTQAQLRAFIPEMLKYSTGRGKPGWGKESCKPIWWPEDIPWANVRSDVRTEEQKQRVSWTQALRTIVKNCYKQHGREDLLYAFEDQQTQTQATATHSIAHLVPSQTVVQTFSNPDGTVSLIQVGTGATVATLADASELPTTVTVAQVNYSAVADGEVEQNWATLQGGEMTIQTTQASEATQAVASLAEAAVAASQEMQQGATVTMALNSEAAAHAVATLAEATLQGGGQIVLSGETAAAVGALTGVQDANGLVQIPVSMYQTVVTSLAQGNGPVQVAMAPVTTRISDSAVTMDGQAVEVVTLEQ
human Retinoic Acid Receptor beta (RARb), RARB (gene 5915), sequence (P10826 whole entry, looked up, the tested form may be a part): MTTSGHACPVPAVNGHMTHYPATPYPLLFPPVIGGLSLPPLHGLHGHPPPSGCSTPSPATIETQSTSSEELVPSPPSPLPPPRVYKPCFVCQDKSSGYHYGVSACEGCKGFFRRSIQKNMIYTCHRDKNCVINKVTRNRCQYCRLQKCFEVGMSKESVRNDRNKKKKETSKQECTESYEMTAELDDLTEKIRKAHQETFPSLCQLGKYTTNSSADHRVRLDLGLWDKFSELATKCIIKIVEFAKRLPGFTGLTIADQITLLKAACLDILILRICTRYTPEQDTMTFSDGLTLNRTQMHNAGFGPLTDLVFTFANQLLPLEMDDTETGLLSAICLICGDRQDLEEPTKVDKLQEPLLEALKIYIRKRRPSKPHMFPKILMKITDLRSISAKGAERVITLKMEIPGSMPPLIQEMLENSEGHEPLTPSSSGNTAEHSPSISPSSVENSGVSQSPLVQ
human Peroxisome Proliferator-activated Receptor delta (PPARd), PPARD (gene 5467), sequence (Q03181 whole entry, looked up, the tested form may be a part): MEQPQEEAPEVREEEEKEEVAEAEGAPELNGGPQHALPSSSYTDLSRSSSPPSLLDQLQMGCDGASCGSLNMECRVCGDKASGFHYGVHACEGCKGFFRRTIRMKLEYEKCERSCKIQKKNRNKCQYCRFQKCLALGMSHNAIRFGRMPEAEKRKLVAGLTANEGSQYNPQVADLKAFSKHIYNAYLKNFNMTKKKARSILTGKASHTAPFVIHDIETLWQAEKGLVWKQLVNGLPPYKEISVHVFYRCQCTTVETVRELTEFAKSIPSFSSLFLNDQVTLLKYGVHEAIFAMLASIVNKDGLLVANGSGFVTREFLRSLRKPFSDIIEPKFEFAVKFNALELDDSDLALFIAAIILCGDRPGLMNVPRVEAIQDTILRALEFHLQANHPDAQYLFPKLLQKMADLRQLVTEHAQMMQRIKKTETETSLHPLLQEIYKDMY
Myc proto-oncogene protein (Homo sapiens), sequence (P01106 whole entry, looked up): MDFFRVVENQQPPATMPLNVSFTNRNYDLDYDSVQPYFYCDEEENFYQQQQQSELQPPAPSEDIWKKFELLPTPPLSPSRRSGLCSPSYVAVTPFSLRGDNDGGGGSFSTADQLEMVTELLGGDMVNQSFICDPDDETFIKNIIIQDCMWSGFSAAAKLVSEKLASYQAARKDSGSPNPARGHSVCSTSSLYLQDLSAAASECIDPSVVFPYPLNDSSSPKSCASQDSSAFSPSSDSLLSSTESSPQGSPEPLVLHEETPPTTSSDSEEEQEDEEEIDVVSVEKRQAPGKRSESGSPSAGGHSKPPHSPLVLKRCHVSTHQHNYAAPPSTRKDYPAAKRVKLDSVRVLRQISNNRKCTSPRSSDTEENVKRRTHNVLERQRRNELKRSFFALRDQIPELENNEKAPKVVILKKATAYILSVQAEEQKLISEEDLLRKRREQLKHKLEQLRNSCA
Nuclear receptor subfamily 1 group I member 2 (Homo sapiens), sequence (O75469 whole entry, looked up, the tested form may be a part): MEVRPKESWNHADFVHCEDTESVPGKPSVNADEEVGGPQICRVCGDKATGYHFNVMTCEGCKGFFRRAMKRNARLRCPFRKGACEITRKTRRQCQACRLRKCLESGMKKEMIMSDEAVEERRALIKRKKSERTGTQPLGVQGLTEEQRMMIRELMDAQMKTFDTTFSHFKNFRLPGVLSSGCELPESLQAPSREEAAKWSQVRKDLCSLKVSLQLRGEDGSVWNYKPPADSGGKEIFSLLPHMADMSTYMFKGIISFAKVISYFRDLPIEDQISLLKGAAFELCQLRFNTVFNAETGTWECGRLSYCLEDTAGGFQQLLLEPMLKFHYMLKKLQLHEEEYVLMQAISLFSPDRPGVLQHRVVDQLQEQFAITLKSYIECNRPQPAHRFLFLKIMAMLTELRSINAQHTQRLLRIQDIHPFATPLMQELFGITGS
Peroxisome proliferator-activated receptor gamma (Homo sapiens), sequence (P37231 whole entry, looked up, the tested form may be a part): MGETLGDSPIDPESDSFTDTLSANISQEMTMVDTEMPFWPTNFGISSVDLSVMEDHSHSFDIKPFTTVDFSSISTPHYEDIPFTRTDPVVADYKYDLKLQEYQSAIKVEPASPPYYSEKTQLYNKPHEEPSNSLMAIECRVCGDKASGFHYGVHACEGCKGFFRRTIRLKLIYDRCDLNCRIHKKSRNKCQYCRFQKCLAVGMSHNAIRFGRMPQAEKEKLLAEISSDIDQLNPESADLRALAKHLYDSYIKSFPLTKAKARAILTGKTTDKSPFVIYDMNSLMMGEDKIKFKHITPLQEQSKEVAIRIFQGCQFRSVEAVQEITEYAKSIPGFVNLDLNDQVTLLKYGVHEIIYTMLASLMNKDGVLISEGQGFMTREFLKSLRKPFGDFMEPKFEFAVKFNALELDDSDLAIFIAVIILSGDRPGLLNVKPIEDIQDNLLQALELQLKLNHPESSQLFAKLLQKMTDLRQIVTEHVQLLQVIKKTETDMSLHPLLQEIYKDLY
Cellular tumor antigen p53 (Homo sapiens), sequence (P04637 whole entry, looked up): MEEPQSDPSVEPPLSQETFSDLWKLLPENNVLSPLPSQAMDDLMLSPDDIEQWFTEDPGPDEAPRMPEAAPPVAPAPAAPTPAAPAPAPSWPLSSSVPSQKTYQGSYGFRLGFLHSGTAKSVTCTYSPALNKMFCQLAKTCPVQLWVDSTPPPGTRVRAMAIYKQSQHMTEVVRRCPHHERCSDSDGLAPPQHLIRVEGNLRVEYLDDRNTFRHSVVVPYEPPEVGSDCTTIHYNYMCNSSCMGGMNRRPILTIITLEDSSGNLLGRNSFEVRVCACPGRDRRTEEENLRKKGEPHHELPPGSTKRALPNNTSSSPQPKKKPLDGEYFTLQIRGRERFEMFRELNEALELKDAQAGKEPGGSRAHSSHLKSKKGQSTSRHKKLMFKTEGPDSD
human Retinoic Acid Receptor gamma (RARg), RARG (gene 5916), sequence (P13631 whole entry, looked up, the tested form may be a part): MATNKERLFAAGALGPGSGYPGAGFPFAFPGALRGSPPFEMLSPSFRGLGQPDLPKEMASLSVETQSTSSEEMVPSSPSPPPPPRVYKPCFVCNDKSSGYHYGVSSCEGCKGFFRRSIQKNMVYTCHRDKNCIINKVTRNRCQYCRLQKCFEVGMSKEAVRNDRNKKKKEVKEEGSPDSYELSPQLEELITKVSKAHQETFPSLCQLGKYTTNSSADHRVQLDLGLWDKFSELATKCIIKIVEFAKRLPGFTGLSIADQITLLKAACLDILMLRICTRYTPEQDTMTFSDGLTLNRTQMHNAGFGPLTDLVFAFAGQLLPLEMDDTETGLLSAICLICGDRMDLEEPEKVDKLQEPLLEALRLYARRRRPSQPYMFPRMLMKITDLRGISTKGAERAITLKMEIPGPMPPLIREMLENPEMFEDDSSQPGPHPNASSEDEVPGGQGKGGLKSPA
human Peroxisome Proliferator-activated Receptor alpha (PPARa), PPARA (gene 5465), sequence (Q07869 whole entry, looked up, the tested form may be a part): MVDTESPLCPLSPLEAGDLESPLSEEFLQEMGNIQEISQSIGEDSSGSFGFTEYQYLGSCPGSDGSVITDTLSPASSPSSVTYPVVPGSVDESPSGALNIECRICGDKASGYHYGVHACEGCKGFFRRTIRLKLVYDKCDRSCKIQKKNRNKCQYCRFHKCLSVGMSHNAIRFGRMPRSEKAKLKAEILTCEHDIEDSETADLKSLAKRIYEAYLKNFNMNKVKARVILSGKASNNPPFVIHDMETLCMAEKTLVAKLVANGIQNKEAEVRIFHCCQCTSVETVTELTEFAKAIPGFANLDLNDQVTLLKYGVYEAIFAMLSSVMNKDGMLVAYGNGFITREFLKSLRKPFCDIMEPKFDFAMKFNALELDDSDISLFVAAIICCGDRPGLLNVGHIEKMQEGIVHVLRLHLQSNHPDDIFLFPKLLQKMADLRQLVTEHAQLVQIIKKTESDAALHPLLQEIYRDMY

For `Cc1ccc(S(=O)(=O)OCC(F)(F)C(F)(F)C(F)(F)C(F)(F)C(F)(F)C(F)F)cc1`, the call in assay [1], in assay [2], in assay [3], in assay [4], in assay [5] and in [6] was inactive. For the same compound, the call in assay [7], in assay [8], in [9], in assay [10], in assay [11] and in assay [12] was inactive. The compound was called inactive in assay [13], in assay [14] and in assay [16]. Also, in assay [15], the AC50 is 2.98 µM (active).

`CCO[Si](CCC(F)(F)C(F)(F)C(F)(F)C(F)(F)C(F)(F)C(F)(F)F)(OCC)OCC`: the outcome in [1], in assay [2], in [3], in assay [4], in assay [5] and in [6] was inactive. Further, the result in assay [8], in assay [9], in assay [10], in assay [17], in assay [12] and in assay [18] was inactive. Moreover, the outcome in [14], in [15] and in assay [16] was inactive.

In the case of `CCC(=O)OCCc1ccccc1`, the compound was classed as inactive in [1], in assay [2], in assay [3], in [4], in assay [5] and in assay [7]. For the same compound, the compound was classed as inactive in assay [15].

Regarding `Cc1cccc(N(C)C)c1`, the call in assay [1], in [2], in assay [3], in assay [4], in [5] and in assay [6] was inactive. For the same compound, the compound was called inactive in [17], in assay [14], in [15] and in [16].

As to `CCc1c(Br)c(Br)c(Br)c(Br)c1Br`, the call in assay [1], in [2], in assay [3], in assay [4], in assay [5] and in assay [10] was inactive. For the same compound, the outcome in assay [12], in assay [19], in assay [13], in assay [20] and in [16] was inactive. Besides, the AC50 in [9] was 20 µM (active); in assay [15], 7.09 µM (active).

Regarding `COC(OC(C)=O)c1ccccc1` (configuration not stated), the compound was called inactive in [1], in assay [2], in [3], in assay [4], in assay [5] and in [7]. Also, the compound was classed as inactive in assay [12], in assay [14] and in [15].

On to `CCCCCCCCCCCCCCCC[N+](C)(C)Cc1ccccc1`, for which the compound was called inactive in assay [1], in assay [2], in [4], in assay [5], in assay [7] and in [13]. Also, the result in assay [20] and in assay [15] was inactive. The AC50 is 25.1 µM (active) in assay [3]; 20 µM (active) in assay [9]; 8.49 µM (active) in [10]; 6.55 µM (active) in assay [11]; 45 µM (active) in assay [17]; 0.604 µM (active) in assay [18]. In addition, the AC50 in [14] was 60.2 µM (active); in assay [16] it was 49.9 µM (active).

For `FC(F)(F)C(F)(F)C(F)(F)C(F)(F)C(F)(F)CCI`, the call in assay [1], in [2], in assay [3], in assay [4], in [7] and in assay [8] was inactive. The result in assay [9], in assay [10], in assay [11], in assay [12], in [13] and in [18] was inactive. The compound was called inactive in assay [15] and in assay [16]. In addition, the results for the AC50 in assay [5], in assay [18] and in [14] were 88.9 µM (active), 30 µM (active) and 73 µM (active), respectively.

Consider `CCCCOCCOCCOC(=O)CCCCC(=O)OCCOCCOCCCC`, for which the result in assay [1], in assay [2], in assay [3], in assay [4], in assay [5] and in assay [9] was inactive. The outcome in assay [10], in assay [11], in assay [12], in assay [20], in assay [14] and in assay [15] was inactive. For the same compound, the call in assay [16] was inactive. The AC50 in assay [17] is 37.7 µM (active).
